The structures appear in SMILES notation. Records with an inconclusive call do not appear. The source holds several records for some structures; these can differ, active in one and inactive in another. Active and inactive are the calls of the source. Unless noted, the call rests on the fitted dose curve.

For assay [1], the target named is Gonadotropin-releasing hormone receptor (Homo sapiens) (UniProt P30968). Kind of assay: Human gonadotropin-releasing hormone receptor (GnRHR) small molecule agonists, calcium flux assay in GnRHR-HEK293 cells (AID 1920063). Further: nearly all actives have a fitted effect of over 35% in size. The essentials: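 Calcium-dye fluorescence, Ex/Em=480/540, recorded every 1 sec over 3 min after compound addition to GnRHR-HEK293 cells. Cells had been seeded 18 hours earlier and dye-loaded for 1 hour at 37 C. Fifteen concentrations, triplicates.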
Sequence of Gonadotropin-releasing hormone receptor (Homo sapiens) (P30968 whole entry, looked up): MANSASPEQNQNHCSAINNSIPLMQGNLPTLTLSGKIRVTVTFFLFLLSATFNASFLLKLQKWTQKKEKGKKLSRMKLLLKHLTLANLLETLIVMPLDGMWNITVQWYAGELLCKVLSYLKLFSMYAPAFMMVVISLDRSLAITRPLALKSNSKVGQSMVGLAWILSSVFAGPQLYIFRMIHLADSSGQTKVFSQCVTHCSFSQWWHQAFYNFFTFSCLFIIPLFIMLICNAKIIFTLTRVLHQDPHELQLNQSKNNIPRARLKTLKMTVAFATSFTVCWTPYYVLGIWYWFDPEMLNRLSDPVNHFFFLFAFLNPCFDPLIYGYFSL
(A change in cytosolic calcium serves as a functional read-out for many receptors and channels.)

The target of assay [2] is KiSS-1 receptor (Homo sapiens) (UniProt Q969F8). The experiment in a line: Human kisspeptin (KISS1R) small molecule agonists, calcium flux assay in KISS1R-HEK293 cells (AID 1920064; active means well fitted activation curve with a large enough effect in the repeat runs). The method in brief:
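Calcium flux read-out: kinetic fluorescence at Ex/Em=480/540, 1 s intervals over 3 min, after pin-tool compound addition to dye-loaded KISS1R-HEK293 cells. Fifteen concentrations, triplicates.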

Assay [3] can be described thus: G protein-coupled receptor (GPCR) small molecule agonists, calcium flux assay: HEK293 wild type cell line counter screen (AID 1920065). The essentials:
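Agonist mode; 18 h seeding at 37 C, 1 h dye load at 37 C; compounds pinned from DMSO, ATP as positive control; kinetic fluorescence 480/540 nm, 3 min, 1 s reads; 15 concentrations, triplicate.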

Assay [4] is described as follows: p53 small molecule agonists, cell-based qHTS assay with human liver microsomes (AID 1963577). The method in brief: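 Cells carrying a p53-responsive bla reporter were rested 5 h (37 C, 5% CO2) before compound transfer. Human liver microsomes plus NADPH, 0.5 mg/mL final apiece, supplied metabolism during the 16 h 37 C exposure.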
On the technique in general: Quantitative high-throughput screening tests each substance at several concentrations.

Assay [5] in a line: p53 small molecule agonists, cell-based qHTS assay with human liver microsomes: qHTS cell viability counter screen (AID 1963579). Further: nearly all actives have a fitted effect of over 45% in size. Further: potency means the concentration at half of the fitted maximal effect. The essentials:
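Seed p53RE-bla cells at 4,000 per well; incubate 5 h at 37 C; add compound, human liver microsomes and NADPH; incubate 16 h at 37 C; add CellTiter-Glo; after 30 min at room temperature, read luminescence.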

Assay [6] can be described thus: p53 small molecule agonists, cell-based qHTS assay with rat liver microsomes: qHTS cell viability counter screen (AID 1963580). Further: nearly all actives have a fitted effect of over 45% in size. Further: potency means the concentration at half of the fitted maximal effect. The method in brief: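 Cytotoxicity counter screen: intracellular ATP read by CellTiter-Glo luminescence in the p53 reporter wells. HCT-116 p53RE-bla cells were treated for 16 h at 37 C alongside rat liver microsomes and NADPH, each 0.5 mg/mL final.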

A short description of assay [7]: p53 small molecule agonists, cell-based qHTS assay: qHTS cell viability counter screen (AID 1963581). Further: nearly all actives have a fitted effect of over 45% in size. Further: potency means the concentration at half of the fitted maximal effect. The method in brief:
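Cytotoxicity read-out: ATP-based luminescence (CellTiter-Glo, 30 min RT) measured in the same wells as the p53 reporter assay, HCT-116 p53RE-bla cells, 16 h compound exposure at 37 C.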

Assay [8] can be described thus: p53 small molecule agonists, cell-based qHTS assay (AID 1963582; active means well fitted activation curve with a large enough effect in the signal ratio in the repeat runs, not every such curve was filed as active; the % refers to the signal ratio). The essentials: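 Fluorescence intensity read-out of a beta-lactamase reporter under a p53 response element. Cells were exposed to DMSO-dissolved compounds for 16 h at 37 C, then developed with FRET substrate for 2 h at RT.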
The target of assay [9] is Beta-2 adrenergic receptor (Homo sapiens) (UniProt P07550). The experiment in a line: Adrenergic beta2 receptor (ADRB2) small molecule antagonists, cell-based qHTS assay (AID 1963592). Further: nearly all actives have a fitted effect of over 50% in size. Further: potency means the concentration at half of the fitted maximal effect. The essentials:
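Assay format: CHO-ADRB2 cells, 18-20hr seeding at 37C/5% CO2, then compound plus 1nM isoproterenol agonist mix for 0.5hr RT. Homogeneous time-resolved fluorescence cAMP detection after 1hr, expressed as 665/615 nm ratio.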

Assay [10] has as its target D(2) dopamine receptor (Homo sapiens) (UniProt P14416). Kind of assay: Dopamine D2 receptor (DRD2) small molecule agonists, cell-based qHTS assay (AID 1963594). Further: nearly all actives have a fitted effect of over 35% in size. The essentials:
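cAMP accumulation in DRD2-HEK293 cells measured by HTRF after 1 h detection; compounds added 10 min before NKH477 (200nM […]) forskolin-analogue stimulation, 30 min at room temperature, with Ro20-1724 present at 0.1 mM final.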

Assay [11] is described as follows: Nuclear factor erythroid 2-related factor 2/antioxidant responsive element (Nrf2/ARE) small molecule agonists: luciferase reporter gene qHTS assay in human keratinocytes (AID 1919969). Further: nearly all actives have a fitted effect of over 35% in size. Background: Reporter assays use an easily measured gene product as a stand-in for the process of interest.
For assay [12], the target named is 5-hydroxytryptamine receptor 2A (Homo sapiens) (UniProt P28223). The experiment in a line: 5-hydroxytryptamine receptor 2A (HTR2A) small molecule antagonists, cell-based qHTS assay (AID 1963586). Further: nearly all actives have a fitted effect of over 45% in size. The essentials: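 CHO cells stably expressing human HTR2A were plated for 18 h at 37 C, then loaded with calcium dye for 1 h. Compounds were preincubated 5 min at room temperature before DOI (4 nM solution) was added. Kinetic fluorescence was read for 3 min.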
Sequence of 5-hydroxytryptamine receptor 2A (Homo sapiens) (P28223 whole entry, looked up): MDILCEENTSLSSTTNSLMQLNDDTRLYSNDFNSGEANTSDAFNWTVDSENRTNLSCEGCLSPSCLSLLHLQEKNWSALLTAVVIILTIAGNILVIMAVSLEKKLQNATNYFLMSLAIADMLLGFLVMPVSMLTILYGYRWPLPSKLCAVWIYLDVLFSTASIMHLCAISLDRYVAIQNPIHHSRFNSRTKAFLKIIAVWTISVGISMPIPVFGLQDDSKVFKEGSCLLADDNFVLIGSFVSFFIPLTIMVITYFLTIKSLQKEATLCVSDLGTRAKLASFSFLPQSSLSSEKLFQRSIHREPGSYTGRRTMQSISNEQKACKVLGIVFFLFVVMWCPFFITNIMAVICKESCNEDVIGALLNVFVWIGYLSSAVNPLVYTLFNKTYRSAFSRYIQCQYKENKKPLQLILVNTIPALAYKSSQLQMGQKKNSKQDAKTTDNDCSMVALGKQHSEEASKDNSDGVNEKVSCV

Assay [13] shares this target. The experiment in a line: 5-hydroxytryptamine receptor 2A (HTR2A) small molecule agonists, cell-based qHTS assay (AID 1963587). Further: nearly all actives have a fitted effect of over 30% in size. The method in brief:
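Kinetic calcium-flux fluorescence (2 min, 1 sec intervals) after compound addition in agonist mode. HTR2A-CHO cells were cultured 18 h, then dye-loaded 1 h at 37 C.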

Assay [14] addresses Muscarinic acetylcholine receptor M1 (Homo sapiens) (UniProt P11229). The experiment in a line: Cholinergic receptor muscarinic 1 (CHRM1) small molecule antagonists, cell-based qHTS assay (AID 1963588). Further: nearly all actives have a fitted effect of over 40% in size. The essentials: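 Compounds were tested at 15 concentrations in three independent runs. Dye-loaded CHRM1-CHO cells were exposed 5 min at room temperature before stimulation by acetylcholine added at 50nM. Intracellular calcium was read kinetically on FDSS for 3 min.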

The target is the same in assay [15]. Kind of assay: Cholinergic receptor muscarinic 1 (CHRM1) small molecule agonists, cell-based qHTS assay (AID 1963589). Further: nearly all actives have a fitted effect of over 35% in size. The method in brief:
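Calcium flux read-out: kinetic fluorescence at 1 sec intervals after pin-tool compound addition to dye-loaded CHRM1-CHO cells (human M1). Agonist mode; 15 concentrations tested in triplicate independent runs.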

The nature of assay [16]: cAMP Responsive Elements (CRE) small molecule agonists, cell-based qHTS assay (AID 1963590). The method in brief: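 Beta-lactamase reporter readout: LiveBLAzer B/G FRET substrate, 2 h at room temperature, added after 3 h compound treatment of CRE-bla HEK 293T cells at 37 C/5% CO2.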
A short description of assay [17]: cAMP Responsive Elements (CRE) small molecule antagonists, cell-based qHTS assay (AID 1963591; active means well fitted inhibition curve with a large enough effect in the signal ratio in the repeat runs, not every such curve was filed as active; the % refers to the signal ratio). The essentials: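 HEK293T CRE-bla; 18 h preincubation; compound pin-transfer; NKH477 0.25 uM final, 3 h, 37 C; LiveBLAzer FRET substrate 2 h RT.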
For assay [18], the target named is Beta-2 adrenergic receptor (Homo sapiens) (UniProt P07550). The experiment in a line: Adrenergic beta2 receptor (ADRB2) small molecule agonists, cell-based qHTS assay (AID 1963593).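 Further: CHO cells stably overexpressing human ADRB2.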 The essentials:
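CHO cells stably over-expressing ADRB2 were plated overnight at 37C, then dosed with compounds plus a stimulation mix containing 100uM IBMX and 25uM Ro-20-1724 for 0.5hr at room temperature. cAMP was measured by HTRF competition, 1hr.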

Assay [19] has as its target D(2) dopamine receptor (Homo sapiens) (UniProt P14416). The experiment in a line: Dopamine D2 receptor (DRD2) small molecule antagonists, cell-based qHTS assay (AID 1963595; active means well fitted inhibition curve with a large enough effect in the signal ratio in the repeat runs, with a control signal flat; the % refers to the signal ratio). The essentials:
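Human DRD2 antagonist qHTS measuring cAMP by HTRF. The cells are exposed to compound for 10 min, then to NKH477 (200 nM) and quinpirole (12 nM) for 30 min at RT, with Ro20-1724 (0.1 mM) present throughout.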

Assay [20] in a line: p53 small molecule agonists, cell-based qHTS assay with rat liver microsomes (AID 1963578). The method in brief:
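Fluorescence from a beta-lactamase reporter under a p53 response element was measured after cells had been incubated 16 h at 37 C with test compound and rat liver microsomes plus NADPH (0.5 mg/mL final each).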

Sequence of D(2) dopamine receptor (Homo sapiens) (P14416 whole entry, looked up): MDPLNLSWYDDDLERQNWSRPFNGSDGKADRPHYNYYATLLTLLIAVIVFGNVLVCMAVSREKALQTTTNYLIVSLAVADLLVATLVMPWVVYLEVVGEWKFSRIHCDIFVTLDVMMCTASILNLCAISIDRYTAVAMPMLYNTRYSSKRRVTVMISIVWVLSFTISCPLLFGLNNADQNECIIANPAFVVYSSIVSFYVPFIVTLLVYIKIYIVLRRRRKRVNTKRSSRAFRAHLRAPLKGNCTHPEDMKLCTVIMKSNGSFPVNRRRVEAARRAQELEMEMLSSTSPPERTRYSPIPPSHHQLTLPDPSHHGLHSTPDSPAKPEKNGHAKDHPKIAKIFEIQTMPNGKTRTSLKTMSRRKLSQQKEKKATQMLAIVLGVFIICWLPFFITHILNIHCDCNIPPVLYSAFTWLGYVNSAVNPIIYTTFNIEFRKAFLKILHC
Sequence of Muscarinic acetylcholine receptor M1 (Homo sapiens) (P11229 whole entry, looked up): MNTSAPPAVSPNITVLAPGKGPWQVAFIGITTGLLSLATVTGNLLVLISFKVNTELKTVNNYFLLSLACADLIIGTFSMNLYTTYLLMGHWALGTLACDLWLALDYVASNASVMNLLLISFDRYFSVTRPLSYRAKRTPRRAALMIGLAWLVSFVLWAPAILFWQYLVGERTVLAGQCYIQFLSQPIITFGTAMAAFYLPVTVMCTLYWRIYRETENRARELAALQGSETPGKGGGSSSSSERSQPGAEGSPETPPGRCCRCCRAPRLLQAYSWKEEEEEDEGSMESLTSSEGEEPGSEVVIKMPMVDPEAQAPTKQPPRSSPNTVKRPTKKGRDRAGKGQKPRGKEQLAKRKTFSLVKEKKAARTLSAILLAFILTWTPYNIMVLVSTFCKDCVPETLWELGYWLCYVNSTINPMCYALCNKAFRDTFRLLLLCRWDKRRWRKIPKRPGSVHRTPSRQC
Sequence of Beta-2 adrenergic receptor (Homo sapiens) (P07550 whole entry, looked up): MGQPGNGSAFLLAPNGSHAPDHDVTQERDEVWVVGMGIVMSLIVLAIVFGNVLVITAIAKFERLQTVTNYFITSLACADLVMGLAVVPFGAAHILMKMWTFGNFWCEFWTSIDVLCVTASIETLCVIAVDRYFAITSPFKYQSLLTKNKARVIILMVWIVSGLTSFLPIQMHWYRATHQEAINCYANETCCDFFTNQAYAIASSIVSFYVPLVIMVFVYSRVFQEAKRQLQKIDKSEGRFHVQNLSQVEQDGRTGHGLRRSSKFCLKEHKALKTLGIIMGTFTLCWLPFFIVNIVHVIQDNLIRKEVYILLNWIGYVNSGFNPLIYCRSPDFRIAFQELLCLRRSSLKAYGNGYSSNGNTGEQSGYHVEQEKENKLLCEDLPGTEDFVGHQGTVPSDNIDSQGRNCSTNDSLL
Sequence of KiSS-1 receptor (Homo sapiens) (Q969F8 whole entry, looked up): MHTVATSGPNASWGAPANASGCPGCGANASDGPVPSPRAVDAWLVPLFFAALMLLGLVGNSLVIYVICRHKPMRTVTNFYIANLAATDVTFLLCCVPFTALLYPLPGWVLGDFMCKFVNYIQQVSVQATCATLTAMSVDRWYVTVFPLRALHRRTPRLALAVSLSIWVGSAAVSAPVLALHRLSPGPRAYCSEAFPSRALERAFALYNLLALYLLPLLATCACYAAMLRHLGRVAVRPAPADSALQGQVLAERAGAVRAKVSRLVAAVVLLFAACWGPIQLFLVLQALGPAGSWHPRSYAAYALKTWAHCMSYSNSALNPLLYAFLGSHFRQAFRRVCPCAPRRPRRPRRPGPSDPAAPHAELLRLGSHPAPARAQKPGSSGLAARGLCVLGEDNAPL

`COc1ccc(CCN2CCC(Nc3nc4ccccc4n3Cc3ccc(F)cc3)CC2)cc1`: the Potency entry in [1], in assay [2], in assay [3], in [4], in assay [8] and in assay [10] was “inactive” each time. Besides, the Potency is 14.8 µM (active) and inactive in assay [5]; 26.3 µM (active) and inactive in [6]; 13.2 µM (active) in assay [7]; 55.7 µM (active) and inactive in assay [9].
As for `CCN(C=O)CC`, the Potency entry in assay [11], in assay [2], in assay [3], in assay [4], in [5] and in [6] was “inactive” in each case. Besides, the Potency result in assay [7], in [8], in assay [12], in assay [13], in assay [14] and in [15] was “inactive” each time. In addition, the Potency result in assay [16], in [17], in [9], in assay [18], in assay [10] and in assay [19] was “inactive” each time.
As for `C=CC(=O)OCCCCCCCC`, the Potency result in assay [11], in assay [2], in assay [3], in assay [4], in assay [20] and in [5] was “inactive” throughout. The Potency result in [6], in [7], in assay [8], in assay [12], in assay [13] and in assay [14] was “inactive” in each case. Moreover, the Potency result in [15], in [16], in assay [17], in [9], in assay [10] and in assay [19] was “inactive” in each case.
As to `CC(S)C(=O)NCC(=O)O` (configuration not stated), the Potency result in assay [11], in assay [2], in [3], in assay [5], in [6] and in assay [7] was “inactive” in each case. Besides, the Potency result in [8], in [12], in assay [13], in assay [14], in [15] and in [16] was “inactive” each time. Besides, the Potency result in assay [17], in assay [9], in assay [18], in assay [10] and in assay [19] was “inactive” each time.
With `CC(=O)O[C@H](CC(=O)[O-])C[N+](C)(C)C`, the Potency entry in [11], in assay [1], in [3], in assay [4], in assay [20] and in [5] was “inactive” each time. In addition, the Potency entry in assay [6], in assay [7], in [12], in assay [13], in assay [14] and in [15] was “inactive” each time. Further, the Potency entry in assay [16], in [17], in assay [9] and in [19] was “inactive” each time.
On to `Cc1ccc(C)o1`, for which the Potency result in assay [1], in assay [2], in assay [3], in [4], in [20] and in [5] was “inactive” each time. The Potency result in [6], in assay [7], in assay [12], in assay [13], in assay [14] and in [15] was “inactive” each time. Also, the Potency entry in assay [16], in [17], in assay [9], in [10] and in assay [19] was “inactive” in each case.
Turning to `O=S(=O)(O)CCCN1CCOCC1`, the Potency entry in assay [1], in assay [2], in assay [3], in assay [4], in assay [20] and in assay [6] was “inactive” in each case. The Potency result in assay [7], in [8], in [13], in assay [14], in assay [15] and in assay [16] was “inactive” each time. Moreover, the Potency result in [17], in [9], in [10] and in [19] was “inactive” in each case.

The record behind these values is PubChem BioAssay (Tox21).
